MITF primary = inhibitors of human MITF. inhibition, % at 2.6 µM. 0.91% of 650,000 active. AlphaScreen MITF homodimerization, bead proximity signal. O75030; in the data active = inhibition above about 50%;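 also: 0% = vehicle wells with protein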
FBW7 activator = activators of human E3 ligase FBW7; normalized activity (activation), % at 26.1 µM; Q969H0; AlphaScreen FBW7–phospho-cyclin E peptide binding, activator screen; 0.13% of 650,000 active; AID 1259310; in the data active = normalized activity above about 1.9%;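 also: purified mutant Fbw7 with reduced substrate affinity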
GPR151 ag = activates the human receptor GPR151. Q8TDV0. PathHunter beta-arrestin GPR151 cells, luminescence. activation, % at 11.2 µM. 1% of 650,000 active; in the data active = activation above about 4.9%;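 also: 0% = median of compound wells and 100% = cells with positive control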
TEAD-YAP block = TEAD-YAP interaction inhibition; HEK-TIYL cells, TEAD-Gal4/YAP UAS-luciferase luminescence; inhibition, % at 9.12 µM; 1.4% of 640,000 active; AID 1259422; in the data active = inhibition above about 32%;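 also: 0% = median of test compound wells and 100% = reference inhibitor wells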
GPR151 conf act = human GPR151 activation, confirmation screen | shares compounds with GPR151 ag | 6,700 tested, under 10 active | activation, % at 11.2 µM | GPR151 PathHunter beta-arrestin cells, luminescence, 90 min; % of EA-reagent control over plate median;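 active = mean percent activation across replicates above the confirmation screen cutoff of 4.91%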
GPR119 counter = GPR119 activation, counter-screen for GPR151 activators; shares compounds with GPR151 ag; GPR119 PathHunter beta-arrestin cells, luminescence, 90 min; 0 = compound-well median, 100 = enzyme-acceptor control; activation, % at 11.2 µM; 0.3% of 6,700 active;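 active = mean percent activation in the counterscreen above 29.09%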;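 also: counterscreen on off-target GPR119 to flag nonselective hits from the GPR151 activator screen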
An asterisk follows results filed as active; . = no result given. Hits are enriched below; roughly 3.4% of the tested compounds scored in any of these assays.

SMILES	MITF primary	FBW7 activator	GPR151 ag	TEAD-YAP block	GPR151 conf act	GPR119 counter
COc1ccc(/C=C2/SC(=Nc3ccccc3)NC2=O)cc1OC	7	0	1	1	.	.
COCC(=O)Nc1cccc([N+](=O)[O-])c1	5	0	-1	3	.	.
CCOC(=O)c1c(NC(=O)c2ccccc2SC)sc2c1CCCC2	-8	0	2	0	.	.
COc1ccc(CCNC(=O)c2csc(Nc3ccc(C(F)(F)F)cc3)n2)cc1	10	0	6.2*	-11	0	2
COc1ccc(Cc2nc(SCC(=O)Nc3cccc(C(=O)OC(C)C)c3)n[nH]2)cc1	9	0	5.8*	-2	0	1
Cc1cccc(Nc2cc(N3CCOCC3)c3noc4c3c2C(=O)c2ccccc2-4)c1	15	0	0	-1	.	.
C/C=C(\C)CN1CCc2nnc(CNC(=O)CCc3cccnc3)n2CC1	9	0	15*	5	0	-4
COCCn1c(SCc2ccc(F)cc2)nc2c([nH]c3ccccc32)c1=O	5	0	1	-8	.	.
Cc1cccc2c1[nH]c1nc(N/N=C\c3ccccc3O)nnc12	12	0	5.0*	-5	1	3
O=C(O)c1n[nH]c2c1CCCC2	5	0	-1	-8	.	.
COc1cc(Nc2cc(Nc3ccccc3C(N)=O)ccn2)cc(OC)c1OC	15	0	3	-11	.	.
O=C(c1cc2ccccc2oc1=O)N1CCN(c2ccccc2)CC1	9	0	6.3*	-26	0	5
CC(C)Cn1c(SCc2ccc([N+](=O)[O-])cc2)nnc1-c1ccncc1	8	0	5.9*	6	0	3
CCN(CC)S(=O)(=O)c1cccc(C(=O)Nc2cccc(NC(=O)c3cccc(S(=O)(=O)N(CC)CC)c3)n2)c1	2	0	0	12	.	.
CC(C)C(=O)N1CC[C@@H]2[C@H](CCCN2C(=O)c2cccc(F)c2)C1	7	0	0	11	.	.
O=S(=O)(c1ccc(Oc2ccc(S(=O)(=O)N3CCC4(CC3)OCCO4)cc2)cc1)N1CCC2(CC1)OCCO2	-6	0	8.5*	5	0	0
COc1cc(/C=C2/N=C(c3ccccc3)NC2=O)cc(OC)c1OC	2	0	5.4*	3	0	2
COc1ccc(Cl)cc1NC(=O)C(C(C)C)N1Cc2ccccc2C1=O (stereo unspecified)	17	0	-2	2	.	.
Cc1cc(C(=O)Nc2ccccc2C(F)(F)F)on1	7	0	5.3*	-6	1	4
CCOC(=O)CSc1nc2c(sc(=S)n2Cc2ccccc2)c(=O)n1Cc1ccccc1	-10	0	6.0*	-14	0	-4

Screening data (PubChem BioAssay)
